Laboratory results published in the supplement of paper PMC6555819.

What was measured:
Assay in all cases: PBM binding z-score (relative to random genomic background probes); higher = stronger binding; sequences stand for … in GC…GCGATTGACAGCGTAGAATGAAGG
[1] = test system: FXR:RXRa (NR concentration 270 nM, RXRa partner concentration 90 nM)
Procedure, shortened: (§1)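 Antibodies against each partner of ligand-free nuclear receptor dimers (one per run) detected binding on custom Agilent 4×180K protein-binding microarrays after 1 h incubation. The double-stranded probes had 34-nt variable regions carrying direct-repeat seeds, single-nucleotide variants, half-site ablations and random human genomic background sequences. Binding z-scores, from regression-normalized fluorescence, use the random background probes as reference.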

[2] = test system: LXRa:RXRa (NR concentration 270 nM, RXRa partner concentration 90 nM)
Procedure, shortened: as §1

[3] = test system: LXRa homodimer (NR concentration 270 nM)
Procedure, shortened: as §1

[4] = test system: LXRb:RXRa (NR concentration 270 nM, RXRa partner concentration 90 nM)
Procedure, shortened: as §1

[5] = test system: LXRb homodimer (NR concentration 270 nM)
Procedure, shortened: as §1

[6] = test system: PPARa:RXRa (NR concentration 270 nM, RXRa partner concentration 90 nM)
Procedure, shortened: as §1

[7] = test system: PPARg:RXRa (NR concentration 180 nM, RXRa partner concentration 90 nM)
Procedure, shortened: as §1

[8] = test system: PPARg:RXRa 270nM:90nM, anti-RXR (NR concentration 270 nM, RXRa partner concentration 90 nM)
Procedure, shortened: as §1

[9] = test system: PPARg:RXRa 30nM:10nM, anti-RXR (NR concentration 30 nM, RXRa partner concentration 10 nM)
Procedure, shortened: as §1

[10] = test system: PPARg:RXRa 90nM:30nM, anti-RXR (NR concentration 90 nM, RXRa partner concentration 30 nM)
Procedure, shortened: as §1

TGAATAAGGTTATAAGATCAGGGAACGTTGCAAA
PBM binding z-score [1]: 1.45
PBM binding z-score [2]: 1.38
PBM binding z-score [3]: 0.228
PBM binding z-score [4]: 1.24
PBM binding z-score [5]: -0.00633
PBM binding z-score [6]: 2.31
PBM binding z-score [7]: 0.925
PBM binding z-score [8]: 1.57
PBM binding z-score [9]: 1.06
PBM binding z-score [10]: 1.53

CCTATTAATTGACCATAAGGGCAACCGAAGCTCG
PBM binding z-score [1]: 0.865
PBM binding z-score [2]: 0.6
PBM binding z-score [3]: 1.66
PBM binding z-score [4]: 0.747
PBM binding z-score [5]: 0.711
PBM binding z-score [6]: 0.737
PBM binding z-score [7]: 0.586
PBM binding z-score [8]: 0.878
PBM binding z-score [9]: 0.302
PBM binding z-score [10]: 0.73

CCAGACAGGTGAGAAGGTAACTCAACCTCGATTA
PBM binding z-score [1]: -0.191
PBM binding z-score [2]: 0.167
PBM binding z-score [3]: 0.188
PBM binding z-score [4]: 0.347
PBM binding z-score [5]: -0.388
PBM binding z-score [6]: 0.894
PBM binding z-score [7]: 0.669
PBM binding z-score [8]: 0.515
PBM binding z-score [9]: 0.064
PBM binding z-score [10]: 0.437

CATACAGGCTCAGCTAGGCCAGAGTAGGGACGGC
PBM binding z-score [1]: -0.48
PBM binding z-score [2]: -0.677
PBM binding z-score [3]: -0.674
PBM binding z-score [4]: -1.16
PBM binding z-score [5]: -0.846
PBM binding z-score [6]: -0.795
PBM binding z-score [7]: 0.181
PBM binding z-score [8]: -0.549
PBM binding z-score [9]: -0.529
PBM binding z-score [10]: -0.694

GCATATAGGTAATACAAGGTGAAACTCCGATTGT
PBM binding z-score [1]: 1.27
PBM binding z-score [2]: 2.79
PBM binding z-score [3]: 0.554
PBM binding z-score [4]: 0.988
PBM binding z-score [5]: -0.38
PBM binding z-score [6]: 1.83
PBM binding z-score [7]: 1.5
PBM binding z-score [8]: 1.04
PBM binding z-score [9]: 0.514
PBM binding z-score [10]: 0.842

ATATGTAGGTTACATCCGGGTCATTGAGGCTATG
PBM binding z-score [1]: 2.34
PBM binding z-score [2]: 4.14
PBM binding z-score [3]: 1.44
PBM binding z-score [4]: 2.74
PBM binding z-score [5]: 1.01
PBM binding z-score [6]: 4.44
PBM binding z-score [7]: 5.78
PBM binding z-score [8]: 5.04
PBM binding z-score [9]: 2.75
PBM binding z-score [10]: 4.39

TCAGATAGGTAAAAGGTGAAAGTCGGTGTGGTAA
PBM binding z-score [1]: 2.12
PBM binding z-score [2]: 1.87
PBM binding z-score [3]: 0.408
PBM binding z-score [4]: 2.01
PBM binding z-score [5]: 0.00585
PBM binding z-score [6]: 4.67
PBM binding z-score [7]: 6.03
PBM binding z-score [8]: 6.8
PBM binding z-score [9]: 6.55
PBM binding z-score [10]: 7.29

ACAGACAGGTGATGAGGGTAACTCAGGCTATCAT
PBM binding z-score [1]: 0.367
PBM binding z-score [2]: -0.0236
PBM binding z-score [3]: 0.0191
PBM binding z-score [4]: 0.0104
PBM binding z-score [5]: -0.517
PBM binding z-score [6]: 0.465
PBM binding z-score [7]: 0.8
PBM binding z-score [8]: -0.0214
PBM binding z-score [9]: 0.142
PBM binding z-score [10]: -0.218

CGAACTAGGTCATCCCGGACAGTGAATACATTGA
PBM binding z-score [1]: 4.18
PBM binding z-score [2]: 2.56
PBM binding z-score [3]: 0.912
PBM binding z-score [4]: 2.09
PBM binding z-score [5]: 0.361
PBM binding z-score [6]: 4.71
PBM binding z-score [7]: 7.36
PBM binding z-score [8]: 6.47
PBM binding z-score [9]: 3.85
PBM binding z-score [10]: 6.17

GCTGCTTGGTCAACTGATGGTCAGCTAAAGCTCG
PBM binding z-score [1]: -0.663
PBM binding z-score [2]: -0.552
PBM binding z-score [3]: -0.675
PBM binding z-score [4]: -0.752
PBM binding z-score [5]: -0.593
PBM binding z-score [6]: -0.414
PBM binding z-score [7]: -0.68
PBM binding z-score [8]: -0.367
PBM binding z-score [9]: -1.15
PBM binding z-score [10]: -0.725

TCTATTAGTTGAAGGGCGACCGACGAGTCCGTTT
PBM binding z-score [1]: 0.994
PBM binding z-score [2]: 1.03
PBM binding z-score [3]: 0.292
PBM binding z-score [4]: 0.778
PBM binding z-score [5]: 0.384
PBM binding z-score [6]: 0.661
PBM binding z-score [7]: -0.000303
PBM binding z-score [8]: 2.13
PBM binding z-score [9]: 3.99
PBM binding z-score [10]: 2.9

ACAGACAGGTGAGTGAAGGTAACCCAGCTGGACG
PBM binding z-score [1]: 0.353
PBM binding z-score [2]: -0.0379
PBM binding z-score [3]: -0.585
PBM binding z-score [4]: -0.271
PBM binding z-score [5]: -0.844
PBM binding z-score [6]: 0.275
PBM binding z-score [7]: 0.708
PBM binding z-score [8]: 0.399
PBM binding z-score [9]: -0.129
PBM binding z-score [10]: 0.213

AATAGCAGGCCAAGGGTCACTCAAGATTAGTCCG
PBM binding z-score [1]: 2.6
PBM binding z-score [2]: 3.25
PBM binding z-score [3]: 0.455
PBM binding z-score [4]: 2.65
PBM binding z-score [5]: -0.0727
PBM binding z-score [6]: 4.75
PBM binding z-score [7]: 8.33
PBM binding z-score [8]: 7.83
PBM binding z-score [9]: 6.83
PBM binding z-score [10]: 8.23
